According to PubChem BioAssay (Tox21):
Where “and” joins values, the source holds several entries; their conditions need not be identical. Equal values may be shown once. Results filed as inconclusive are left out. More than one record can exist for a structure, and the calls need not agree. Calls of active or inactive are those of the source. Calls follow the shape of the dose curve; as a rule, active = well fitted curve in the direction sought with a large enough effect in the repeat runs; inconclusive = weak or mixed curves; inactive = no such curve, though single readings can be large; an effect the other way counts as inactive or inconclusive.

How the values were obtained:
[1] = qHTS RealTime-Glo MT Cell Viability Assay in HEK293 cells - 16 hour (AID 1224872); also: nearly all actives have a fitted effect of over 50% in size; also: potency is read from the fitted curve at half-maximal effect
How it was run: (§1)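 Cells + reagent dispensed (600 cells/well, HEK293) → 5 h at 37 C/5% CO2 → 23 nL compound in DMSO pinned → 40 h at 37 C → luminescence read at 0, 8, 16, 24, 32, 40 h.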

[2] = qHTS RealTime-Glo MT Cell Viability Assay in HepG2 cells - 8 hour (AID 1224873); also: nearly all actives have a fitted effect of over 55% in size; also: potency is read from the fitted curve at half-maximal effect
How it was run: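 HepG2 cells (600/well) mixed with RealTime-Glo MT reagent, settled 5 h at 37 C/5% CO2 before compound addition. Nonlytic NanoLuc luminescence from viable-cell prosubstrate reduction read repeatedly during 40 h treatment at 37 C.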

[3] = A CellTox Green Cytotoxicity Assay to monitor cytotoxicity in HepG2 cells - 16 hour (AID 1224876); also: nearly all actives have a fitted effect of over 45% in size; also: potency is read from the fitted curve at half-maximal effect
How it was run: (§2)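 Nonlytic assay: viable cells exclude the dye, so fluorescence scales with cell death. HepG2 at 600 cells/well, compounds added after 5 h, signal read across 40 h.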

[4] = qHTS RealTime-Glo MT Cell Viability Assay in HepG2 cells - 32 hour (AID 1224877); also: nearly all actives have a fitted effect of over 55% in size; also: potency is read from the fitted curve at half-maximal effect
How it was run: (§3)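 Real-time, nonlytic viability: 600 HepG2 cells/well mixed with NanoLuc enzyme plus prosubstrate; 5 h settle, compound (DMSO) added by pintool; luminescence monitored over 40 h at 37 C.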

[5] = A CellTox Green Cytotoxicity Assay to monitor cytotoxicity in HepG2 cells - 24 hour (AID 1224878); also: nearly all actives have a fitted effect of over 45% in size; also: potency is read from the fitted curve at half-maximal effect
How it was run: as §2

[6] = A CellTox Green Cytotoxicity Assay to monitor cytotoxicity in HepG2 cells - 40 hour (AID 1224879); also: nearly all actives have a fitted effect of over 40% in size; also: potency is read from the fitted curve at half-maximal effect
How it was run: as §2

[7] = A CellTox Green Cytotoxicity Assay to monitor cytotoxicity in HepG2 cells - 0 hour (AID 1224882); also: nearly all actives have a fitted effect of over 35% in size
How it was run: as §2

[8] = A CellTox Green Cytotoxicity Assay to monitor cytotoxicity in HepG2 cells - 32 hour (AID 1224883); also: nearly all actives have a fitted effect of over 50% in size; also: potency is read from the fitted curve at half-maximal effect
How it was run: as §2

[9] = qHTS RealTime-Glo MT Cell Viability Assay in HepG2 cells - 16 hour (AID 1224885); also: nearly all actives have a fitted effect of over 50% in size; also: potency is read from the fitted curve at half-maximal effect
How it was run: as §3

[10] = qHTS RealTime-Glo MT Cell Viability Assay in HEK293 cells - 8 hour (AID 1224887); also: nearly all actives have a fitted effect of over 50% in size; also: potency is read from the fitted curve at half-maximal effect
How it was run: (§4)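 Tox21 screen in HEK293 using RealTime-Glo MT chemistry, with cells and reagent co-dispensed. Luminescence proportional to viable cell number was captured at intervals during 40 h compound exposure at 37 C.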

[11] = qHTS RealTime-Glo MT Cell Viability Assay in HepG2 cells - 0 hour (AID 1224889); also: nearly all actives have a fitted effect of over 50% in size
How it was run: as §3

[12] = A CellTox Green Cytotoxicity Assay to monitor cytotoxicity in HepG2 cells - 8 hour (AID 1224890); also: nearly all actives have a fitted effect of over 45% in size; also: potency is read from the fitted curve at half-maximal effect
How it was run: as §2

[13] = qHTS RealTime-Glo MT Cell Viability Assay in HEK293 cells - 40 hour (AID 1224874); details: RealTime-Glo luminescence; max response: stronger effect = lower value; also: nearly all actives have a fitted effect of over 50% in size; also: potency is read from the fitted curve at half-maximal effect
How it was run: as §4

[14] = qHTS RealTime-Glo MT Cell Viability Assay in HEK293 cells - 0 hour (AID 1224880); also: top concentration of the series differs between compounds; nearly all actives have a fitted effect of over 45% in size
How it was run: as §4

[15] = A CellTox Green Cytotoxicity Assay to monitor cytotoxicity in HEK293 cells - 32 hour (AID 1224881); also: nearly all actives have a fitted effect of over 40% in size; also: potency is read from the fitted curve at half-maximal effect
How it was run: (§5)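 Seeding of HEK293 cells together with cytotoxicity dye preceded a 5 h incubation at 37 C/5% CO2. Test compounds in DMSO were then added and fluorescence monitored across 40 h.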

[16] = A CellTox Green Cytotoxicity Assay to monitor cytotoxicity in HEK293 cells - 8 hour (AID 1224884); also: nearly all actives have a fitted effect of over 35% in size
How it was run: as §5

[17] = A CellTox Green Cytotoxicity Assay to monitor cytotoxicity in HEK293 cells - 24 hour (AID 1224875); also: nearly all actives have a fitted effect of over 45% in size; also: potency is read from the fitted curve at half-maximal effect
How it was run: as §5

[18] = qHTS RealTime-Glo MT Cell Viability Assay in HEK293 cells - 24 hour (AID 1224886); also: nearly all actives have a fitted effect of over 50% in size; also: potency is read from the fitted curve at half-maximal effect
How it was run: as §1

[19] = A CellTox Green Cytotoxicity Assay to monitor cytotoxicity in HEK293 cells - 16 hour (AID 1224888); also: nearly all actives have a fitted effect of over 35% in size; also: potency is read from the fitted curve at half-maximal effect
How it was run: as §5
% is scaled to controls: 0 for no effect and ±100 for the full control effect.

CCCCCCCCCCCCCCCC(=O)OC[C@H](O)[C@H]1OC(=O)C(O)=C1O
inactive: Potency [1] | Potency [2] | Potency [3] | Potency [4] | Potency [5] | Potency [6] | Potency [7] | Potency [8] | Potency [9] | Potency [10] | Potency [11] | Potency [12]

Clc1ccccc1C(c1ccccc1)(c1ccccc1)n1ccnc1
active: Potency [1] 27.5 µM | Potency [13] 19.5 µM and 6.74 µM | Potency [10] 24.5 µM
24.5 µM (active) and inactive: Potency [9]
38.9 µM (active) and inactive: Potency [3]
27.5 µM (active) and inactive: Potency [2]
inactive: Potency [14] | Potency [7] | Potency [16] | Potency [11]
43.6 µM (active) and inactive: Potency [15]
21.9 µM (active) and inactive: Potency [5] | Potency [6]
49 µM (active) and inactive: Potency [12]
19.5 µM (active) and inactive: Potency [8]

Cc1onc(-c2ccccc2Cl)c1C(=O)N[C@@H]1C(=O)N2[C@@H]1SC(C)(C)[C@@H]2C(=O)O
inactive: Potency [1] | Potency [2] | Potency [17] | Potency [3] | Potency [5] | Potency [6] | Potency [14] | Potency [15] | Potency [7] | Potency [8] | Potency [18] | Potency [10] | Potency [19] | Potency [11] | Potency [12]

CC(C)OC(=O)c1cc2c(OCC(O)CNC(C)(C)C)cccc2[nH]1 (stereo not given)
inactive: Potency [2] | Potency [3] | Potency [4] | Potency [5] | Potency [14] | Potency [7] | Potency [9] | Potency [11] | Potency [12]
active: Potency [1] 4.77 µM | Potency [13] 9.52 µM | Potency [18] 9.52 µM | Potency [10] 9.52 µM

CCC(N)(CO)CO
inactive: Potency [1] | Potency [2] | Potency [17] | Potency [3] | Potency [4] | Potency [5] | Potency [6] | Potency [14] | Potency [15] | Potency [7] | Potency [8] | Potency [16] | Potency [9] | Potency [18] | Potency [10] | Potency [19] | Potency [11] | Potency [12]

CCCCCCCCCCCCc1ccc(O)cc1
inactive: Potency [14] | Potency [7] | Potency [11]
active: Potency [1] 38.9 µM | Potency [13] 38.9 µM | Potency [17] 49 µM | Potency [3] 15.5 µM | Potency [4] 49 µM | Potency [5] 13.8 µM | Potency [6] 19.5 µM | Potency [15] 49 µM | Potency [8] 15.5 µM | Potency [9] 43.6 µM | Potency [18] 43.6 µM | Potency [10] 43.6 µM | Potency [19] 49 µM | Potency [12] 17.4 µM

CC1(C)CCC(C)(C)c2cc(C(=O)Nc3ccc(C(=O)O)cc3)ccc21
inactive: Potency [1] | Potency [2] | max response [13] -14.6% | Potency [4] | Potency [7] | Potency [9] | Potency [18] | Potency [10] | Potency [19] | Potency [12]

O=C1C=CC(=O)N1c1ccc(Cc2ccc(N3C(=O)C=CC3=O)cc2)cc1
active: Potency [1] 17.4 µM | Potency [2] 12.3 µM | Potency [17] 38.9 µM | Potency [3] 13.8 µM | Potency [4] 12.3 µM | Potency [5] 11 µM | Potency [6] 7.76 µM | Potency [15] 19.5 µM | Potency [9] 12.3 µM | Potency [18] 13.8 µM | Potency [10] 21.9 µM | Potency [19] 49 µM | Potency [12] 17.4 µM
inactive: Potency [7] | Potency [11]

CCCCN(CCCC)c1ccc(C(=O)c2ccccc2C(=O)O)c(O)c1
inactive: Potency [1] | Potency [2] | max response [13] -24.6% | Potency [3] | Potency [4] | Potency [14] | Potency [7] | Potency [18] | Potency [10] | Potency [11] | Potency [12]

CC(C)n1nc(-c2cc3cc(O)ccc3[nH]2)c2c(N)ncnc21
active: Potency [1] 0.477 µM | Potency [13] 0.19 µM | Potency [6] 23.9 µM | Potency [8] 23.9 µM | Potency [18] 0.301 µM
inactive: Potency [2] | Potency [17] | Potency [3] | Potency [15] | Potency [7] | Potency [16] | Potency [9] | Potency [19] | Potency [11] | Potency [12]

O=C(c1ccc(F)cc1)C1CCN(CCn2c(=O)[nH]c3ccccc3c2=O)CC1
inactive: Potency [2] | Potency [17] | Potency [3] | Potency [4] | Potency [5] | Potency [15] | Potency [8] | Potency [16] | Potency [9] | Potency [19] | Potency [11]
active: Potency [1] 8.49 µM | Potency [13] 9.52 µM | Potency [10] 9.52 µM

O=C(Oc1cccc2cccnc12)c1ccccc1
active: Potency [6] 0.477 µM | Potency [8] 0.338 µM
inactive: Potency [1] | Potency [2] | max response [13] -33.8% | Potency [17] | Potency [7] | Potency [9] | Potency [18] | Potency [10] | Potency [19] | Potency [11] | Potency [12]

Oc1ccc(N=Nc2ccccc2)cc1
inactive: Potency [2] | Potency [3] | Potency [4] | Potency [14] | Potency [7] | Potency [9] | Potency [11] | Potency [12]
active: Potency [1] 15.7 µM | Potency [13] 22.2 µM | Potency [15] 44.2 µM | Potency [18] 17.6 µM | Potency [10] 19.8 µM

C[C@H](CCC(=O)O)[C@H]1CC[C@H]2[C@@H]3CC[C@@H]4C[C@H](O)CC[C@]4(C)[C@H]3CC[C@]12C
inactive: Potency [1] | Potency [2] | max response [13] -16.2% and -15.3% | Potency [17] | Potency [14] | Potency [15] | Potency [7] | Potency [16] | Potency [9] | Potency [18] | Potency [10] | Potency [19] | Potency [11] | Potency [12]

O=[N+]([O-])c1cc(Cl)c(Cl)c(Cl)c1Cl
inactive: Potency [1] | Potency [2] | Potency [3] | Potency [4] | Potency [7] | Potency [9] | Potency [10] | Potency [19] | Potency [11] | Potency [12]
